Structures are written as SMILES. Inconclusive results are not listed. Activity calls are given as the source filed them. How the source made its calls: active means hit-call score of the fitted dose curve at least 0.9, where 1 is the maximum; inconclusive means response in the unintended direction; inactive means score below 0.9.

A short description of the experiment: ACEA_AR_antagonist_AUC_viability: ACEA Biosciences xCELLigence Real-Time Cell Analysis on Androgen Receptor Antagonism for Viability (AID 2283776).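 Further: hits lower the growth signal relative to DMSO meaning cytotoxicity.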 Here is the method:
ACEA_AR_antagonist is a cell-based, single-readout assay that uses 22Rv1, a human prostate cancer cell line, with measurements taken at 80 hours after chemical dosing in a 384-well plate, although TO5 and TO6 (mc0.srcf) used a 96-well plate. Differences in plate size can be ignored given data normalization.ACEA_AR_80hr is one of two assay component(s) measured or calculated from the […] assay. It is designed to make measurements of real-time cell-growth kinetics, a form of growth reporter, as detected with electrical impedance signals by Real-Time Cell Electrode Sensor (RT-CES) technology.Data from the assay component ACEA_AR_antagonist_AUC_viability was analyzed in the positive analysis fitting direction relative to DMSO as the negative control and baseline of activity. Using a type of growth reporter, loss-of-signal activity can be used to understand changes in the viability. Furthermore, this assay endpoint can be referred to as a secondary readout, because this assay has produced multiple assay endpoints where this one serves a viability function. To generalize the intended target to other relatable targets, this assay endpoint is annotated to the cell cycle intended target family, where the subfamily is cytotoxicity.
The xCELLigence system Multi-E-Plate stations were used to measure the time-dependent response to chemicals. Each compound was tested in an eight-point, 1:4 serial dilution series starting at a maximum final concentration of 100 uM. A maximum starting concentration of 0.5% DMSO was present in the 100 uM chemical samples and was diluted along with the test article dilution series. The screen was performed in biological duplicate using two separate, 96-well, E-Plates 96 for each dilution series (n = 2). Positive controls (MG132 and testosterone) and a negative control (assay media) were tested in quadruplicate on each testing plate. Then, 0.5% and 0.125% DMSO were tested in duplicates in each plate to serve as solvent controls for the 2 highest concentrations of testing compounds: 100 uM and 25 uM. Reference compounds were tested with 8 concentrations with 1:5 serial dilutions. All screening was carried out by ACEA Biosciences, Inc. (San Diego, CA). 22Rv1 cells purchased from ATCC were maintained in media supplemented with 10% fetal bovine serum (FBS). Before screening, 22Rv1 cells were preconditioned in assay medium. Cells were then detached and seeded in E-Plates 96 in assay medium. After overnight monitoring of growth once every hour, compounds were added to […] cells and remained in the medium until the end of the experiment. Cellular responses were then recorded once every 5 min for the first 5 h, and once every hour for an additional 100 h.
With `N#Cc1ccccc1O`, the outcome was inactive.
Still for that read-out and setting: the value for `CCCCC(CC)COC(=O)c1ccc(N(C)C)cc1` (stereo not given) was “inactive”; that for `CC(C)Nc1ccc(NC(C)C)c2c1C(=O)c1ccccc1C2=O` was “inactive”.
Same read-out and setting: the value for `O=C1C=CC(=O)N1c1ccccc1` was “inactive”.
In the case of `CCCCCCCCCc1ccc(OCCO)cc1`, the AC50 was 14.2 µM (active).
For `Cc1ccc(O)c(-n2nc3ccccc3n2)c1`, the call was inactive.
In the case of `CCC(Cc1c(I)cc(I)c(N)c1I)C(=O)O` (stereo not given), the molecule was called inactive.
The same measure, in the same setting: the value for `CC(C)(C)c1cc(CCC(=O)OCC(COC(=O)CCc2cc(C(C)(C)C)c(O)c(C(C)(C)C)c2)(COC(=O)CCc2cc(C(C)(C)C)c(O)c(C(C)(C)C)c2)COC(=O)CCc2cc(C(C)(C)C)c(O)c(C(C)(C)C)c2)cc(C(C)(C)C)c1O` was “inactive”.
Turning to `CCN=C1C=CC(=C(c2ccc(N(CC)CC)cc2)c2ccc(N(CC)CC)cc2)c2ccccc21`, the AC50 is 0.134 µM (active).
Still for that read-out and setting: the value for `CCCCCCCCCCCCC[N+](C)(C)Cc1ccccc1` was 3.31 µM (active).
For the molecule `CCCCOC(=O)C(C)O` (stereo not given), the call was inactive.
Same read-out and setting: the value for `C[C@]12CC[C@H]3C(=CCc4cc(O)ccc43)[C@@H]1CCC2=O` was “inactive”; that for `CC(C)(C)c1cc(Cc2cc(C(C)(C)C)c(O)c(C(C)(C)C)c2)cc(C(C)(C)C)c1O` was “inactive”; that for `CCCCCCCCn1sc(Cl)c(Cl)c1=O` was “inactive”.
On the same count and under the same terms, the value for `CCCCCCCC/C=C\CCCCCCCC(=O)OCC(O)CO` (stereo not given) was “inactive”.
Turning to `CCN=c1cc2oc3cc(NCC)c(C)cc3c(-c3ccccc3C(=O)OCC)c-2cc1C`, the concentration at half-maximal activity (AC50) is 0.0138 µM (active).
Still for that read-out and setting: the value for `CCCCCCCCCCCCCC[P+](CCCC)(CCCC)CCCC` was 0.0138 µM (active).
`COCCOCCC[Si](C)(O[Si](C)(C)C)O[Si](C)(C)C`: the call was inactive.
Same read-out and setting: the value for `CCOC(=O)C1CC(=O)C(=C(O)C2CC2)C(=O)C1` (stereo not given) was “inactive”; that for `CCOC(OCC)OCC` was “inactive”.

Source of the values: PubChem BioAssay (EPA / NIEHS).
